# Bioassay records deposited in PubChem BioAssay by National Center for Advancing Translational Sciences (NCATS).
# Glioma ERSR ind: qHTS for Inducers of the Endoplasmic Reticulum Stress Response (ERSR) in Human Glioma: qHTS; U87-MG GRP78 promoter luciferase reporter, 16 h; Potency, µM, for inactives: top-dose activation, most hits filed as activators; 420,000 tested, 0.02% active; note: potency is the fitted concentration of half-maximal effect; series mostly up to about 76 µM; % of control where 0% means no effect; nearly all actives have a fitted effect of over 35% in size
#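 Stably transfected U87-MG glioma cells carrying a GRP78-based luciferase sensor; 16 h compound incubation. Luminescence end-point read 10 min after Bright-Glo addition at room temperature.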
# Nrf2 activator: qHTS of Nrf2 Activators; AREc32 ARE-luciferase reporter (MCF7-derived line), luminescence, 24 h; Potency, µM (top dose mostly 46.1 µM), for the others: at the highest dose activation, hits mostly activators; 410,000 tested, 0.31% active; note: potency is the fitted concentration of half-maximal effect; % of control where 0% means no effect; nearly all actives have a fitted effect of over 65% in size
#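 For detection, Steady-Glo was added and plates sat 30 min at RT; before that, AREc32_Fluc cells grown overnight in OPTI-MEM/5% FBS had been treated with 23 nL compound for 24 hr at 37 deg C.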
# miR-21 reporter: qHTS Assay for Modulators of miRNAs and/orActivators of miR-21; Potency, µM (titrated, usually from 38.3 µM), inactives show top-dose activity change, positive = activation, actives largely listed as activators; HeLa miR-21 FLuc reporter, luciferase, 48 h; AID 2288, 2010; 340,000 tested, under 10 active;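 note: % of control where 0% means no effect; miR-21 action dims this reporter so a rising signal means less miR-21 action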
#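 Using DMEM plus 10% FBS, HeLa miR-21-FLuc cells are incubated with test compounds (final up to about 40uM) for 48 hours; firefly luciferase signal is then imaged following reagent-mediated lysis.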
# Nrf2 block: Nrf2 qHTS screen for inhibitors; Potency, µM (top dose mostly 46 µM), for the others: at the top dose activity change, negative = inhibition, usual class: inhibitors; A549 ARE-Fluc reporter, luciferase luminescence, 18-24 h; 360,000 tested, 2.1% active; note: potency is the fitted concentration of half-maximal effect; % is set by controls: 0 for no effect and ±100 for the full control effect; nearly all actives have a fitted effect of over 60% in size
#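 Nrf2 function is reported as luminescence of an ARE-controlled luciferase in A549 cells. Compounds were tested at several concentrations, and a CellTiter-Fluor read on the same wells flagged cytotoxicity.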
# Mito fusion act: qHTS Assay for Small Molecule Inhibitors of Mitochondrial Division or Activators of Mitochondrial Fusion; 320,000 tested, 0.23% active; S. cerevisiae fusion-defective mutant growth rescue, CellTiterGlo 48 h; Potency, µM (highest dose often 46.1 µM), for inactives: at the top dose growth rescue (activation), actives largely listed as activators; AID 485298, 2010; note: potency is the fitted concentration of half-maximal effect; % of control where 0% means no effect; nearly all actives have a fitted effect of over 45% in size
#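 S. cerevisiae fusion-defective temperature-sensitive mutants (e.g. fzo1-1, mgm1-5) grown 48 h at 37C in YPEG (ethanol/glycerol non-fermentable) medium with 23 nl compound per well; growth rescue read as CellTiterGlo luminescence.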
# A549 viability: Nrf2 qHTS screen for inhibitors: counterscreen for cytotoxicity. A549 ARE-Fluc cells, CellTiter-Fluor viability, 18-24 h. 390,000 tested, 0.16% active. Potency, µM (titrated, usually from 46 µM), inactives show at the top dose activity change, negative = cytotoxicity, usual class: inhibitors. AID 504648, 2011; note: potency is the fitted concentration of half-maximal effect; % is set by controls: 0 for no effect and ±100 for the full control effect
#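 A549 ARE_Fluc cells in 5% FBS OPTI-MEM were exposed to compounds in concentration-response for 18-24 h at 37 deg C. Viability was read by CellTiter-Fluor fluorescence (Ex 405/Em 525) after 30 min, before the luciferase read.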
# * hit, by the source's call; ? = inconclusive; · = not tested or not shown; [ ] = remark or other dose. An excerpt weighted towards active compounds, which were near 2.3% of everything screened. Calls come from the whole dose curve; as a rule, active = well fitted curve in the direction sought with a large enough effect; inconclusive = small, poorly fitted or top-dose-only effect, or another doubt; inactive = no such curve, though single readings can be large; an effect the other way counts as inactive or inconclusive.
SMILES,Glioma ERSR ind,Nrf2 activator,miR-21 reporter,Nrf2 block,Mito fusion act,A549 viability
CCOc1cccc(-c2c(C(=O)N/N=C/c3sccc3C)nnn2-c2nonc2N)c1,-3%,-2%,3%,16µM*,-1%,-27%
Cc1ccc(CSc2nccc(-c3c(C)nc4ccccn34)n2)cc1,-2%,0%,27%,8.2µM*,-1%,-20%
Nc1nc2ccc(Oc3ccccc3)cc2s1,4%,2%,-51%,24%,20%,-12%
COc1ccc(-c2csc(N3CCN(C(=O)c4ccccc4)CC3)n2)cc1,1%,0%,-3%,13µM*,11%,-25%
Cc1ccc(-c2c(C(=O)N/N=C/c3cccs3)nnn2-c2nonc2N)cc1,-4%,2%,3%,-18%,1%,-2%
CCOC(=O)c1c(C)nc2c(c1-c1ccccc1)C(=O)c1ccccc1-2,3%,-1%,-6%,13µM*,-1%,-19%
COCCn1c(C)cc(C(=O)CSc2n[nH]c(N)n2)c1C,-1%,0%,-33%,10%,-5%,-5%
COc1cccc(OC)c1C(=O)Nc1cccc(S(=O)(=O)Nc2ccccc2Cl)c1,-6%,9%,·,?,·,5%
O=C(COc1ccccc1Br)Nc1ccc(S(=O)(=O)N2CCCC2)cc1,-3%,0%,·,13µM*,?,-4%
CCOc1ccc(CN(C(=O)c2oc3ccccc3c2C)C2CCS(=O)(=O)C2)cc1 (configuration not stated),-3%,0%,4%,?,1%,-13%
COc1ccc(CNC(=O)C/C(C)=N/NC(=O)C(c2ccccc2)c2ccccc2)cc1,-1%,0%,-4%,6%,-1%,4%
CCn1nc(NS(=O)(=O)c2cccc3nonc23)c2cc3ccc(C)cc3nc21,-1%,0%,-3%,-17%,-2%,-20%
CCCNC(=S)N1CCN(c2nc(-c3cccc(OC)c3)cs2)CC1,-5%,3%,18%,?,8%,-10%
COCCNc1ncnc2ccc(-c3ccoc3)cc12,-2%,·,·,·,·,·
O=C(Cn1cnc(S(=O)(=O)N2CCCCC2)c1)N1CCN(c2ccc([N+](=O)[O-])cc2)CC1,1%,0%,4%,-15%,-3%,-13%
O=[N+]([O-])c1ccc(Oc2ccc(S(=O)(=O)Nc3ccccc3)cc2)cc1,4%,3%,5%,18µM*,?,-2%
O=C1CCC(C(=O)Nc2cccc(S(=O)(=O)Nc3ccccc3F)c2)=NN1,-1%,2%,·,26µM*,·,2%
CC(=O)/C(=N\Nc1ccccc1)Oc1ccc(Br)cc1,-2%,1%,·,-11%,·,1%
O=S(=O)(c1ccc(-c2csc(Nc3ccc(Br)cc3)n2)cc1)N1CCCC1,-8%,-1%,5%,8.2µM*,6%,-16%
CC(=O)Nc1ccc(OCC(O)Cn2c(C(C)C)nc3ccccc32)cc1 (configuration not stated),-5%,0%,0%,-16%,-4%,3%
O=S(Cc1cc(Oc2ccccc2)nc(-c2ccccc2)n1)c1ccccc1 (configuration not stated),-10%,0%,-6%,10µM*,4%,-11%
CN(C)CCN(Cc1ccco1)C(=O)c1oc2ccccc2c1NC(=O)c1cccc(F)c1,-4%,9%,?,25%,·,-20%
CCOc1ccc(S(=O)(=O)N2CCC(C(=O)NCc3ccccn3)CC2)cc1C,-2%,0%,0%,-1%,4%,0%
Cc1ccc(Nc2nc(-c3ccc(S(=O)(=O)N4CCCC4)cc3)cs2)cc1C,0%,3%,13%,·,0%,?
CCCCCc1ccc(-c2ccc(/C=C/C(=O)O)cc2)nc1,-10%,-2%,-6%,?,13µM*,-10%
SMILES,Glioma ERSR ind,Nrf2 activator,miR-21 reporter,Nrf2 block,Mito fusion act,A549 viability
CCOC(=O)CCCCCCCCCCCCC1C=CCC1 (configuration not stated),-5%,·,·,·,·,·
O=c1[nH]c(CN2CCN(c3ccccn3)CC2)nc2c(Br)cc(Br)cc12,-5%,0%,-2%,23µM*,7%,?
COc1ccc([N+](=O)[O-])cc1C1NN=C(c2ccccc2O)S1 (configuration not stated),-3%,4.5µM*,-16%,?,0%,-24%
Fc1ccc(Nc2ccnc(C(F)(F)F)c2)cc1,3%,2%,-10%,-7%,-11%,3%
CCN(C(=O)COC(=O)/C=C/c1cccc(Cl)c1)c1c(N)n(Cc2ccccc2)c(=O)[nH]c1=O,-4%,1%,·,5%,2%,-1%
N#C/C(=C\c1ccc[nH]1)C(=O)Nc1ccccc1F,15%,11µM*,-56%,?,-2%,-9%
COc1ccc(CCNC(=O)c2cc3c(s2)-c2ccccc2OC3)cc1OC,-4%,0%,0%,23µM*,·,2%
O=C1/C(=C/c2cccc(Br)c2)SC(=S)N1CCC(=O)N(CCO)c1ccccc1,-6%,13µM*,0%,23%,3%,-13%
Cc1ccc(C)c(NC(=S)N(Cc2ccco2)C(C)c2cccs2)c1 (configuration not stated),-3%,-1%,-1%,1%,4%,-1%
COc1ccc(-c2noc(CCC(=O)Nc3ccc(C(F)(F)F)cc3)n2)cc1,7%,0%,11%,18µM*,·,-6%
COc1cc(/C=C/c2ccc3c(Br)cc(Br)c(O)c3n2)ccc1O,28µM*,?,?,?,-2%,?
CC/C(O)=C1\C(=O)CC(C)(C)CC1=Nc1ccccc1C,-1%,0%,-29%,-7%,11µM*,18%
